# Autofluor 339 = intrinsic fluorescence of library compounds, ex339/em460 – biochemical, MLSMR library, data from DPM-DC assay, artefact control, profiling panel; compound autofluorescence, ex339/em460 nm, NADH buffer; hits give high values; 1 = no-compound wells, NADH background; fluorescence fold increase at 10 µM; hit rate 5.5% among 65,000; AID 709;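 active means at 10 µM, mean starting fluorescence two-fold or more over control wells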;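 further: signal is the first read of a kinetic run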
# Hsp90 block = displaces geldanamycin probe from tumor Hsp90. NCI-N417 lysate Hsp90, Cy3B-geldanamycin FP displacement. hit rate 0.35% among 64,000. inhibition, % at 30 µM. P07900;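 active means inhibition above 50%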;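 further: 0% = tracer plus lysate wells and 100% = tracer alone without lysate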
# NADH enzymes = inhibition of NAD/NADH coupling enzymes, library profiling | IC50, µM (titrated, usually from 10 µM), inactives show at the top dose inhibition | hit rate 0.02% among 65,000 | AID 774 | coupled PK/LDH NADH assays, four targets;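 active means single-dose screening hits from any of four coupled enzyme assays that gave an IC50 when retested across doses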;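 further: the DPM-DC format reads NADH fluorescence rather than 340 nm absorbance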
# Cdc25B block = human M-phase inducer phosphatase 2 inhibition | P30305 | recombinant Cdc25B, OMFP fluorescence Ex485/Em525 | inhibition, %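 (compounds tested at 10 µM final in the well)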 | hit rate 0.1% among 65,000; in the data active means inhibition above about 50%
# A340 absorber = absorbance at 340 nm; compound absorbance at 340 nm, fold over control; fold change at 10 µM; 65,000 tested, under 10 active;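 active means at 10 µM dose, initial 340 nm absorbance at least 2 fold that of control wells; inactive means change under 2 fold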;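 further: initial absorbance extrapolated from kinetic A340 decline of NADH oxidation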
# DUSP1 inh = inhibitors of human MKP-1 phosphatase. recombinant MKP-1, OMFP hydrolysis fluorescence. inhibition, %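 (compounds tested at a single concentration somewhere between 10 and 100 µM)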. hit rate 0.15% among 65,000;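 active means inhibition above about 50%, limit read from the data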;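 further: 0% = DMSO max control wells and 100% = wells with enzyme stopped by NaOH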
# Target sequence (P28562 whole entry, looked up): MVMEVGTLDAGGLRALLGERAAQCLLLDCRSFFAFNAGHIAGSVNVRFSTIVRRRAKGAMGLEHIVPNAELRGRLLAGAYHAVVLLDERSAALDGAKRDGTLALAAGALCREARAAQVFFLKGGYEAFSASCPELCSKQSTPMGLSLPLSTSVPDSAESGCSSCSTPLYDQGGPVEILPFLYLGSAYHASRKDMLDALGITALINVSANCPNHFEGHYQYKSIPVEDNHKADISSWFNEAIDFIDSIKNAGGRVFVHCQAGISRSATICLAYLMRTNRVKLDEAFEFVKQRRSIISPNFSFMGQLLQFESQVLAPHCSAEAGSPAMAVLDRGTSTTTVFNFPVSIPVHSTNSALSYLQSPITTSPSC
# * marks the source's active call; other numbers are inactive results; i = inactive; u = inconclusive; x = no result given. Sampled rows, rich in hits. Any-hit rate of the full collection: about 5.7%.
SMILES,Autofluor 339,Hsp90 block,NADH enzymes,Cdc25B block,A340 absorber,DUSP1 inh
CN1C(=O)C2(N=c3ccccc3=N2)c2ccccc21,2.09*,-0.2,3.0%,-10.8,1.06,-12.8
Cc1cc(C(=O)Nc2ccccn2)no1,1.13,-5.4,4.0%,-10.6,1.04,-1.0
CCN(CC)S(=O)(=O)c1ccc2[nH]cc(C(=O)NCCN3CCCCC3C)c(=O)c2c1 (configuration not stated),2.97*,0.6,8.0%,-6.1,1.08,7.1
CCOc1ccc(S(=O)(=O)Nc2ccc3c(c2)OCO3)c2cccnc12,1.1,53.8*,0.0%,1.7,1.07,-6.5
CC1CCCCC1NS(=O)(=O)c1ccc(S(=O)(=O)NCc2ccncc2)cc1 (configuration not stated),1.05,-1.2,10.0%,-16.2,0.95,81.2*
Cc1ccc(C)c(/C(O)=C2\C(=O)C(=O)N(Cc3cccnc3)C2c2cccnc2)c1 (configuration not stated),1.04,-3.6,5.0%,4.0,1.18,5.9
CC1(C)CC(=O)c2cc(OCC(=O)O)ccc2O1,4.85*,-4.6,7.0%,-17.1,1.03,23.6
CCOC(=O)C1CCN(c2nc(-c3ccccc3)nc3c2oc2ccccc23)CC1,2.12*,-7.4,6.0%,-12.9,1.01,-16.9
Cc1ccc(S(=O)(=O)c2cc3c(=O)n4cc(C)ccc4nc3n(CC3CCCO3)c2=N)cc1 (configuration not stated),2.09*,-9.8,8.0%,6.2,1.05,1.4
COc1cc2cc3c(N)c(C(=O)NCc4ccco4)sc3nc2cc1OC,1.23,3.4,13.0%,6.1,1.07,29.2
CC(Nc1nc(N2CCN(S(C)(=O)=O)CC2)nc2ccccc12)c1ccccc1 (configuration not stated),2.08*,0.1,8.0%,-2.0,1.1,26.9
CCn1nnc(NC(=O)COc2cc(C)ccc2C(C)C)n1,1.09,71.6*,3.0%,-7.7,1.04,4.0
CCOC(=O)C(C)Oc1ccc2c(C)cc(=O)oc2c1C(C)=O (configuration not stated),1.17,-0.7,6.0%,-20.9,1.04,-22.5
COCc1cc(C)nc(N2CCOCC2)c1C#N,2.1*,-1.0,9.0%,-5.8,1.07,0.9
Cc1ccc(C)c(-n2nnnc2SCC(=O)c2ccc3c(c2)NC(=O)CO3)c1,1.04,-6.0,7.0%,-6.1,1,52.3*
CCc1cccc(OCC(=O)Nc2ccc(S(=O)(=O)Nc3onc(C)c3C)cc2)c1,1.08,-2.5,10.0%,1.9,1.02,7.8
CCN(CC)CCN(Cc1cc2cc(C)ccc2[nH]c1=O)C(=O)Nc1ccccc1OC,1.16,-2.3,6.0%,-16.7,1,11.5
CCn1c(=O)c2cc(S(=O)(=O)NC3CCCCC3)ccc2n(CC)c1=O,1.07,-2.9,3.0%,-0.2,1.06,4.5
CCOC(=O)c1sc(NC(=O)CSc2nc(-c3ccco3)cc(C(F)(F)F)n2)c(C#N)c1C,1.36,-0.9,6.0%,1.6,1.11,u
O=C(Cn1nnc(-c2ccccc2)n1)OCc1ccccc1,1.1,-0.9,3.0%,72.1*,1,-1.4
CCOC(=O)COc1ccc2c(c1)C(=O)CC(C)(C)O2,4.75*,-0.7,8.0%,-4.6,1.01,33.2
CCn1c(-c2ccc(N(C)C)cc2)nc2ccccc21,3.87*,-6.3,6.0%,-1.5,1.1,-25.4
CCCn1cnc2c(c1=O)c1nc3ccccc3nc1n2Cc1ccccc1OC,1.12,-1.1,3.0%,0.2,1.04,23.5
CC1=CC2=NC(=O)CC(C)(C(=O)N(CC(=O)NC(C)(C)C)C3CCCC3)N2C=C1 (configuration not stated),3.75*,-8.7,4.0%,-1.6,1.06,1.9
CCOc1cc(NC2CS(=O)(=O)CC2O)c(OCC)cc1NC(=O)c1ccccc1 (configuration not stated),1.11,-3.9,1.0%,-5.2,1.06,11.1
CN(C)CCCNc1ccc(N(O)O)c2cccnc12,x,6.8,x,x,x,x
Cc1nn(C)cc1CN(C)C(=O)c1cc2nc(-c3ccco3)cc(C(F)(F)F)n2n1,2.74*,-3.5,8.0%,-0.2,1.06,4.9
CCOC(=O)c1nnc(-c2ccccc2)o1,1.02,2.7,3.0%,1.4,0.99,-5.1
COCC(C)NC(=O)c1cc(-c2ccccc2OC)on1 (configuration not stated),1.18,-1.0,7.0%,-13.3,1,26.4
O=C(CCN1CCc2ccccc2C1)Nc1ccc(F)cc1,1.11,-16.9,6.0%,-7.4,1.03,-3.5

# Screening results deposited in PubChem BioAssay by several laboratories.
